In the library only some 4.2% were active in any assay of this set; here they are far more common.
Cav32 inh: inhibitors of human Cav3.2 T-type calcium channel; O95180; Cav3.2-expressing cells, Fluo-4 calcium fluorescence FDSS; active compounds read low; B-score at 10 µM; actives 4% (n = 100,000); AID 449739;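 active = single-dose well whose peak fluorescence ratio is a statistical outlier from its plate by either plate-standardised score or position-corrected B-score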
CD11b adhes enh: CD11b/CD18-fibrinogen binding enhancement | P05107+P11215 | K562 CD11b/CD18 adhesion to fibrinogen, ATPlite luminescence | activation, % at 10 µM | AID 1499 | actives 0.07% (n = 93,000);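 active = 10 µM primary screen giving 50% or more activity, confirmed by 40% or more on retest at that dose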
Ec RNAP inh: inhibitors of Escherichia coli RNA polymerase; P0A8V2; E. coli RNA polymerase, fluorescence transcription assay; inhibition, %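 (tested at 10 µM)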; actives 0.2% (n = 62,000); in the data active = inhibition above about 20%
CD11b adhes inh: inhibitors of human CD11b/CD18 binding to fibrinogen; P05107+P11215; K562 CD11b/CD18 adhesion to fibrinogen, ATPlite luminescence; Mn2+ added to activate the integrin; inhibition, % at 10 µM; actives 0.54% (n = 93,000); AID 1497;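 active = primary inhibition of 50% or more at 10 µM, then 40% or more on retest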
PTK2B oligo ant: blocks oligomerization of human Pyk2 in cells | Q14289 | Q293 cells, Pyk2 FERM NanoBiT luminescence; active compounds read low | z-score (the deposit names both 25 µM and 10 µM) | actives 0.83% (n = 99,000);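 active = Z-score of -3 or lower, scaled per plate to the spread of control and sample wells; inactive = z-score above -3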;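 note: negative z-score means lost luminescence so less FERM oligomerization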
Large screens that a line does not name were inactive.

O=C(NC1CCCCC1)C(c1ccc2ncccc2c1)N(Cc1ccccc1)C(=O)c1ccc2c(c1)OCCO2 (configuration not stated)	none (no result: Ec RNAP inh)
CC(C)(C)C(=O)Nc1ccc(C(=O)NNC(=O)Cc2ccccc2)cc1	none (no result: Ec RNAP inh)
CCOc1ccc(NC(=O)CN(c2cccc(C(F)(F)F)c2)S(C)(=O)=O)cc1	Cav32 inh -3.79 (no result: Ec RNAP inh)
O=C(CSc1nnc(-c2ccccc2)c(-c2ccccc2)n1)N1CCc2ccccc21	Cav32 inh -4.53 (no result: Ec RNAP inh)
O=C(OCc1ccccc1)c1cccc(-c2nnn(Cc3ccccc3)n2)c1	Cav32 inh -4.08 (no result: Ec RNAP inh)
CSc1ccccc1C(=O)Nc1ccc2c(c1)OCCO2	none (no result: Ec RNAP inh)
CCCC(=O)C1=C(O)C(C(=O)OC)C(C)(C)CC1=NC(C)(C)C (configuration not stated)	Cav32 inh 4.1 (no result: Ec RNAP inh)
Cc1cccc(N2CCN(C(=O)CCc3nc4ccccc4[nH]3)CC2C)c1 (configuration not stated)	none (no result: Ec RNAP inh, PTK2B oligo ant)
CCc1ccccc1N(C)C(=O)CCc1nc(-c2ccc(C)cc2)no1	Cav32 inh -5.5
N#Cc1c(NC(=O)c2ccccc2)sc2c1CCC2	none (no result: Ec RNAP inh)
CCOc1ccc2nc(N/C(N)=N/C(=S)Nc3cccc(C)c3)nc(C)c2c1	Cav32 inh -5.5 (no result: Ec RNAP inh)
Cn1cc(CC(=O)N2CCN(c3ccc(Cl)cc3)CC2)c2ccccc21	Cav32 inh -4.5
C=CCOc1cccc(C2C(C(=O)c3ccc(C)o3)=C(O)C(=O)N2c2nccs2)c1 (configuration not stated)	Cav32 inh -5.1
CC(OC(=O)c1ccncc1)C(=O)Nc1cc(S(=O)(=O)N2CCCCC2)ccc1Cl (configuration not stated)	none (no result: Cav32 inh, Ec RNAP inh, PTK2B oligo ant)
O=C(Nc1ccc2c(c1)OCO2)c1ccc(S(=O)(=O)NCC2CCCO2)cc1 (configuration not stated)	none (no result: Cav32 inh)
COc1ccc(CN(C(=O)c2cccs2)C(C(=O)NC2CCCCC2)c2ccc3ncccc3c2)cc1 (configuration not stated)	PTK2B oligo ant -3.09 (no result: Cav32 inh, CD11b adhes enh, Ec RNAP inh, CD11b adhes inh)
COc1ccc(-n2c(COc3cccc4ccccc34)nnc2SCC(=O)NCc2ccco2)cc1	none (no result: Ec RNAP inh)
Cc1ccc(C(=O)C2=C(O)C(=O)N(c3ncccn3)C2c2cccc(Cl)c2)o1 (configuration not stated)	none (no result: Cav32 inh, PTK2B oligo ant)
O=C(NC(=S)N(Cc1ccccc1)c1ccccn1)C1CC1	none (no result: Cav32 inh, Ec RNAP inh, PTK2B oligo ant)
Nc1ccc(-n2nncc2-c2ccc(Cl)cc2)cc1	none (no result: Ec RNAP inh)
O=C(Cn1cnc2ccc(Br)cc2c1=O)c1cccs1	none (no result: CD11b adhes enh, Ec RNAP inh, CD11b adhes inh)
Cc1nn(Cc2c(F)c(F)c(F)c(F)c2F)c(C)c1NC(=O)c1cccc(COc2ccc(Cl)cc2)c1	Cav32 inh -5.3 (no result: CD11b adhes enh, Ec RNAP inh, CD11b adhes inh)
COc1ccc(CNC(=O)C(c2ccc(C)o2)N(C(=O)c2csnn2)c2ccc(C(C)C)cc2)cc1 (configuration not stated)	Cav32 inh -7.1 (no result: Ec RNAP inh)
Cc1nn(C(C)C(=O)Nc2sc3c(c2C#N)CCCC3)c(C)c1[N+](=O)[O-] (configuration not stated)	Cav32 inh -3.3 (no result: Ec RNAP inh)
CCCC(=O)NC(c1ccc(OC)c(OC)c1)c1c(O)ccc2ccccc12 (configuration not stated)	none (no result: Ec RNAP inh)
O=c1ccccn1Cc1c(Cl)cccc1Cl	none (no result: CD11b adhes enh, Ec RNAP inh, CD11b adhes inh)
Cc1ccc(S(=O)(=O)NC(C(=O)Oc2cc3oc(=O)cc(C)c3cc2Cl)C(C)C)cc1 (configuration not stated)	none (no result: Cav32 inh, Ec RNAP inh, PTK2B oligo ant)
O=S(=O)(Cc1ccccc1)N1CCCC(c2nc(-c3ccc(F)cc3)no2)C1 (configuration not stated)	none
COc1nnc(-c2ccc(N3CCCCC3)c(N)c2)c2ccccc12	Cav32 inh -6.89 (no result: CD11b adhes enh, Ec RNAP inh, CD11b adhes inh)
Fc1ccc(NC(=S)Nc2ccccc2OC(F)F)cc1Cl	CD11b adhes inh 100.6 (no result: Cav32 inh, Ec RNAP inh, PTK2B oligo ant)
CCC(CC)NC(=O)c1cc2c(C)nn(Cc3ccccc3Cl)c2s1	none (no result: Ec RNAP inh)
Cc1ccc(CSc2nc3ccccc3c(=O)n2Cc2ccco2)cc1	Cav32 inh -4.56 (no result: CD11b adhes enh, Ec RNAP inh, CD11b adhes inh)
COc1ccc2c(c1OC)C(=O)N1c3cccc(Cl)c3C(=O)OC21 (configuration not stated)	Cav32 inh -4.3
O=C(Nc1ccccc1)C1=C[C@H](c2ccc(Br)cc2)C[C@H](OCc2ccc(CO)cc2)O1	none (no result: CD11b adhes enh, Ec RNAP inh, CD11b adhes inh, PTK2B oligo ant)
CC1CCC(C(C)C)C(OC(=O)Cn2c(-c3ccc(F)cc3)[n+](C)c3ccccc32)C1 (configuration not stated)	CD11b adhes inh 64 (no result: Cav32 inh, Ec RNAP inh, PTK2B oligo ant)
C=CCOC(=O)C1=C[C@@H](c2csc3ccccc23)C[C@@H](OCCCCO)O1	none (no result: CD11b adhes enh, Ec RNAP inh, CD11b adhes inh, PTK2B oligo ant)

Screens as filed in PubChem BioAssay.
